Results: PubChem BioAssay AID1476 (National Center for Advancing Translational Sciences (NCATS), 2009)
Out of some 200,000 compounds screened, about 4,500 (2.2%) were called active. Not shown: some 12% with an inconclusive outcome. Calls come from the whole dose curve; as a rule, active = well fitted inhibition curve with a large enough effect; inconclusive = small, poorly fitted or top-dose-only effect, or effect the other way; inactive = flat fitted curve, though single readings scatter. The sample as a whole holds a higher share of actives than the screen did.
Note: nearly all actives have a fitted effect of over 40% in size.
Potency is the fitted concentration of half-maximal effect.
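Throughout, for max response, negative = inhibition: plate controls were enzyme without inhibitor for no effect and buffer without enzyme for full effect.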

Each molecule was assayed against Cruzipain (Trypanosoma cruzi) (UniProt P25779) (assay: qHTS Assay for Promiscuous and Specific Inhibitors of Cruzain (without detergent)). Conditions: purified cruzain, Z-FR-AMC fluorescence, no detergent.
Sequence of Cruzipain (Trypanosoma cruzi) (P25779 123-467 limits assumed): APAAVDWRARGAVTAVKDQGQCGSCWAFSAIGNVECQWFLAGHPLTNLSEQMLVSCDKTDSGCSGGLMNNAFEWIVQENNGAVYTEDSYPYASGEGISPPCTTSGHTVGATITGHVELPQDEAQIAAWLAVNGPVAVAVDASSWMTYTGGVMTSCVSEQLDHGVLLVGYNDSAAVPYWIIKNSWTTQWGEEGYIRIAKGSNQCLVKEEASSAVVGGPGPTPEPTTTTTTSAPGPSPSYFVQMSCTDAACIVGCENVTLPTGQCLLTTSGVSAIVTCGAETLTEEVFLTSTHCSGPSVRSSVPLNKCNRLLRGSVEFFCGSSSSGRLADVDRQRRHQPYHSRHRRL
How it was run: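 Detergent-free condition (0.00005% Triton X-100) in acetate buffer pH 5.5 with DTT. 1.5 nM enzyme and compound were pre-mixed 15 min, then 2 uM Z-FR-AMC substrate added; reaction progress from fluorescence change between first and third reads (60 s).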
O=C(COc1ccccc1F)OCc1cc(=O)n2nc(C3CCCCC3)sc2n1 was tested, and the max response, negative = inhibition was -11.4% (inactive).
In the case of O=C(Nc1ccc2c(c1)OCO2)c1sc2cc(Cl)ccc2c1Cl, the Potency is reported as 10 µM (active).
In the case of CCOc1ccccc1NC(=O)CCc1ccc(C)o1, the max response, negative = inhibition is reported as 8.1% (inactive).
With COc1cccc(N2CC(NC(=O)/C=C\c3ccccc3)CC2=O)c1 (centres undefined) the max response, negative = inhibition was -5.97% (inactive).
In the case of Cc1ccc2oc3c(c(=O)c2c1)C(c1ccc(O)cc1)N(Cc1ccc2c(c1)OCO2)C3=O (centres undefined), the max response, negative = inhibition is reported as 3.18% (inactive).
In the case of Cc1ccc(-c2nc3ccccc3[nH]2)cc1N, the max response, negative = inhibition is reported as 0.934% (inactive).
With CCCSc1ncc(Cl)c(C(=O)Nc2c(C(=O)Nc3ccccc3)oc3ccccc23)n1 the max response, negative = inhibition was -6.15% (inactive).
Cc1nnc(NCc2ccccc2)c2c1nnn2Cc1ccc(F)cc1 was tested, and the max response, negative = inhibition was 10.1% (inactive).
In the case of Cc1ccc2nc(S(=O)(=O)O)[nH]c2c1, the max response, negative = inhibition is reported as -1.87% (inactive).
With CN1C(=O)c2ccccc2Sc2ccc(NC(=O)Cc3ccc(Cl)cc3)cc21 the max response, negative = inhibition was 14.1% (inactive).
For Cc1cccc(N=C2NC(=O)/C(=C/c3cn(C)c4ccccc34)S2)c1, the Potency was 31.6 µM (active).
For COc1ccc(Nc2nc(-c3ccccc3)cs2)cc1, the max response, negative = inhibition was -15.9% (inactive).
With COc1ccc([N+](=O)[O-])cc1C1NN=C(c2cccc3ccccc23)S1 (centres undefined) the Potency was 7.94 µM (active).
In the case of CCOc1ccc(NC(=O)C(=O)NCCc2csc3nc(-c4ccccc4F)nn23)cc1, the max response, negative = inhibition is reported as -1.02% (inactive).
COc1cc(C2CC(=O)N3CN(Cc4ccccc4)CSC3=C2C#N)ccc1OCc1ccccc1 (centres undefined) was tested, and the Potency was 15.8 µM (active).
With CCOC(=O)c1cc2c(=O)n3ccccc3nc2n(CCCOC)c1=NC(=O)C(C)Oc1ccccc1 (centres undefined) the max response, negative = inhibition was -4.02% (inactive).
CCn1cc(CCC(=O)NCc2ccc(F)cc2)c2ccccc21 was tested, and the max response, negative = inhibition was -13.6% (inactive).
In the case of CS(=O)(=O)c1ccc2nc(NC(=O)C3CCCCC3)sc2c1, the max response, negative = inhibition is reported as 6.38% (inactive).
With O=C(CSc1nc(Nc2ccc(F)c(F)c2)c2ccccc2n1)c1ccc(Cl)cc1 the max response, negative = inhibition was -24.6% (inactive).
With Cc1cc(N2CCN(S(=O)(=O)c3ccc(C)c(C)c3)CC2)c2ccccc2n1 the max response, negative = inhibition was 1.17% (inactive).
In the case of O=C1CCCN1CCCNc1ncnc2c1[nH]c1ccccc12, the Potency is reported as 20 µM (active).
In the case of Cc1cccc(CSc2nc3ccncc3n2Cc2ccc(C(=O)O)cc2)c1, the max response, negative = inhibition is reported as -13.3% (inactive).
For CC(=O)c1c(Nc2ccccc2)sc(C(=O)c2ccccc2)c1C, the max response, negative = inhibition was 5.34% (inactive).
For COc1ccccc1CNC(=O)CCCCn1c(=O)c2ccccc2n(CC(=O)Nc2cc(Cl)ccc2C)c1=O, the max response, negative = inhibition was -2.88% (inactive).
With CCOC(=O)C1=C(C)NC(C)=C(C(=O)OCC)C1c1ccccn1 the max response, negative = inhibition was 6.72% (inactive).
CCc1nn(CC(=O)N2CCN(c3cc(C)ccc3C)CC2)c(=O)c2cc3occc3n12 was tested, and the max response, negative = inhibition was 6.7% (inactive).
For CCCc1nc2ccccc2c(C(=O)OCC(=O)c2ccc3c(c2)NC(=O)CO3)c1CC, the max response, negative = inhibition was -2.97% (inactive).
Cc1ccccc1-n1c(=O)c2ccccc2n(Cc2ccc(F)cc2)c1=O was tested, and the max response, negative = inhibition was 6.2% (inactive).
For COc1ccc(S(=O)(=O)Nc2ccc3c(c2)OCO3)cc1Cl, the Potency was 15.8 µM (active).
With Cc1nc(Nc2ccc3c(c2)OCCO3)c2nnn(Cc3ccccc3Cl)c2n1 the max response, negative = inhibition was -5.56% (inactive).
In the case of COC(=O)c1ccccc1NC(=O)c1cnn(-c2ccc(F)cc2)c1-n1cccc1, the max response, negative = inhibition is reported as 3.91% (inactive).
For Cc1ccc(-c2ccc(CCC(=O)O)n2-c2ccc(C(N)=O)cc2)cc1, the max response, negative = inhibition was -3.67% (inactive).
In the case of Cc1ccc(-n2c(SCC(=O)Nc3ncc(Cl)cc3Cl)nc3ccccc32)cc1, the Potency is reported as 20 µM (active).
With CCN(CC)S(=O)(=O)c1ccc2c(c1)N(CC(=O)NCc1ccccc1)C(=O)CS2 the max response, negative = inhibition was 1.54% (inactive).
In the case of CCn1c(/C=N/NC(=O)c2ccc(OC)cc2)nc2ccccc21, the max response, negative = inhibition is reported as -22.8% (inactive).
For O=C(CNC(=O)c1ccco1)OCC(=O)c1ccccc1, the max response, negative = inhibition was -5.08% (inactive).
O=C(c1ccc(CN2CCOCC2)cc1)N1CCN(c2ccccc2F)CC1 was tested, and the max response, negative = inhibition was -4.12% (inactive).
In the case of Cc1ccc(CNC(=O)CCc2c(C)nc3nc(CNC(=O)OC(C)(C)C)nn3c2C)cc1, the max response, negative = inhibition is reported as 11.1% (inactive).
In the case of O=C(CSc1nc2ccccc2o1)N1CCN(c2ccccc2)CC1, the max response, negative = inhibition is reported as -4.7% (inactive).
With Cc1csc(NC(=O)c2ccc(-c3ccc(Cl)cc3Cl)o2)n1 the Potency was 10 µM (active).
Cc1cccc(C)c1NC(=O)CSc1ccc([N+](=O)[O-])cn1 was tested, and the max response, negative = inhibition was -1.59% (inactive).
In the case of Cc1cccc(CNC(=O)c2cnc3sc(N4CCCCC4)nn3c2=O)c1, the max response, negative = inhibition is reported as 13.2% (inactive).
For COc1ccc(NC(=O)CSc2nc3ncccc3[nH]2)c(OC)c1, the max response, negative = inhibition was -7.09% (inactive).
With CS(=O)(=O)c1ccc(-c2nnc(NC(=O)c3ccc4c(c3)OCCO4)o2)cc1 the max response, negative = inhibition was 0.217% (inactive).
